Inconclusive results are not listed. The source made the active and inactive calls. Calls come from the whole dose curve; as a rule, active = well fitted cell-killing curve with a large enough effect; inconclusive = small, poorly fitted or top-dose-only effect, or effect the other way; inactive = flat fitted curve, though single readings scatter. *1 amine or outer side, *2 acyl side, *3 side chain or, on linkers, in order; H or OH if unused. Where a SMILES comes first, the peptide text is derived from it. Bridges are numbered along the chain shown (N, C = ends). [ ]: non-standard residue; d: D form. The star is where a group is joined. pTerphenylCO(4''-OnC5H11) = CCCCCOc1ccc(-c2ccc(-c3ccc(C(=O)*)cc3)cc2)cc1; Orn(4R-OH,5R-OH) = O=C([C@H](C[C@@H](O)[C@@H](O)N[*:3])N[*:1])[*:2]; hTyr(3S-OH,4S-OH) = N[C@H](C(=O)O)[C@H](O)[C@@H](O)c1ccc(O)cc1; Pro(3S-OH,4S-Me) = C[C@H]1CN[C@H](C(=O)O)[C@H]1O; Hyp = O=C(O)[C@@H]1C[C@@H](O)CN1
How the values were obtained:
Experiment in all cases: Primary qHTS to identify gynecologic anti-cancer compounds using libraries of approved drugs and bioactive compounds (AID 1345084); note: nearly all actives have a fitted effect of over 55% in size
Details in all cases: Gynecologic cancer cell panel viability, ATPlite luminescence, 48 h; series mostly up to 57.5 µM
OV90 = tested on: OV90
In short: (§1)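 Five-point cytotoxicity, 48 h drug exposure at 37 C, 5% CO2, on cells seeded 16 h beforehand. ATP content read by ATPlite luminescence.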

PA-1 = tested on: PA-1
In short: as §1

SKOV3 = tested on: SKOV3
In short: as §1

Tov-21-G = tested on: Tov-21-G
In short: as §1

Tov112D = tested on: Tov112D
In short: as §1
% is set by controls: 0 for no effect and ±100 for the full control effect.

CCCCCOc1ccc(-c2ccc(-c3ccc(C(=O)N[C@H]4C[C@@H](O)[C@@H](O)NC(=O)[C@@H]5[C@@H](O)[C@@H](C)CN5C(=O)[C@H]([C@@H](C)O)NC(=O)[C@H]([C@H](O)[C@@H](O)c5ccc(O)cc5)NC(=O)[C@@H]5C[C@@H](O)CN5C(=O)[C@H]([C@@H](C)O)NC4=O)cc3)cc2)cc1 ({pTerphenylCO(4''-OnC5H11)}-[Orn(4R-OH,5R-OH)]T[Hyp][hTyr(3S-OH,4S-OH)]T[Pro(3S-OH,4S-Me)]; lactam 1-C)
inactive: Potency (OV90) | Potency (PA-1) | Potency (SKOV3) | Potency (Tov-21-G) | Potency (Tov112D)

COC(=O)c1sccc1S(=O)(=O)Nc1ccc(Nc2ccccc2)cc1OC
inactive: Potency (OV90) | Potency (PA-1) | Potency (SKOV3) | Potency (Tov-21-G) | Potency (Tov112D)

C=C1CCC2C(C)(C(=O)O)CCCC2(C)C1CCC1=CCOC1=O (centres undefined)
inactive: Potency (OV90) | Potency (PA-1) | Potency (SKOV3) | Potency (Tov-21-G) | Potency (Tov112D)

Nc1nc(OCc2cc(Br)cs2)c2[nH]cnc2n1
inactive: Potency (OV90) | Potency (PA-1) | Potency (SKOV3) | Potency (Tov-21-G) | Potency (Tov112D)

C=CCC1=C[C@]2(OC)[C@H](C)[C@@H](c3ccc4c(c3)OCO4)O[C@]2(OC)CC1=O
inactive: Potency (OV90) | Potency (PA-1) | Potency (SKOV3) | Potency (Tov-21-G) | Potency (Tov112D)

O=C(NCC1(N2CCN(c3ccccc3)CC2)CCOCC1)c1cccnc1Sc1ccccc1
inactive: Potency (OV90) | Potency (PA-1) | Potency (SKOV3) | Potency (Tov-21-G)

CN(C)c1ccc(NC(=O)NS(=O)(=O)c2ccc(Cl)cc2)cc1
inactive: Potency (OV90) | Potency (PA-1) | Potency (SKOV3) | Potency (Tov-21-G) | Potency (Tov112D)

Cc1noc(-c2ccc(-c3ccc(CC(=O)O)cc3)cc2)c1NC(=O)O[C@H](C)c1ccccc1Cl
inactive: Potency (OV90) | Potency (PA-1) | Potency (SKOV3) | Potency (Tov-21-G) | Potency (Tov112D)

O=C(NCc1nc2ccccc2c(=O)n1-c1ccc(F)cc1)Nc1ccc(Cl)c(C(F)(F)F)c1
inactive: Potency (OV90) | Potency (PA-1) | Potency (SKOV3) | Potency (Tov-21-G) | Potency (Tov112D)

CCC/C=C/C=C/C1CC(O)C2(O)C(=O)OCC12 (centres undefined)
inactive: Potency (OV90) | Potency (PA-1) | Potency (SKOV3) | Potency (Tov-21-G) | Potency (Tov112D)

CC1OC(OC2C(O)COC(O[C@@H]3[C@@H](O)[C@@H](O)[C@H](OC4C(OC(=O)[C@]56CCC(C)(C)CC5C5=CCC7[C@@]8(C)C[C@H](O)[C@H](OC9OC(CO)C(O)C(O)C9O)[C@@](C)(CO)C8[C@H](O)C[C@@]7(C)[C@]5(C)CC6)OCC(O)C4O)O[C@H]3C)C2O)C(O)C(O)C1O (some centres undefined)
inactive: activity change, negative = cytotoxicity (OV90) 13.1% [at 6.55 µM] | activity change, negative = cytotoxicity (PA-1) 0.113% [at 6.55 µM] | activity change, negative = cytotoxicity (SKOV3) -8.72% [at 6.55 µM] | activity change, negative = cytotoxicity (Tov-21-G) -21.3% [at 6.55 µM] | activity change, negative = cytotoxicity (Tov112D) -9.06% [at 6.55 µM]

Cn1c(SCC(=O)N2CCC[C@H]2C(=O)Nc2ccccc2-c2ccccc2)nc2ccccc21
inactive: Potency (OV90) | Potency (PA-1) | Potency (SKOV3) | Potency (Tov-21-G) | Potency (Tov112D)

Cc1ccnc(NC(=O)C(C)c2cccc(C(=O)c3ccccc3)c2)c1 (centres undefined)
inactive: Potency (OV90) | Potency (PA-1) | Potency (SKOV3) | Potency (Tov-21-G) | Potency (Tov112D)

C=C(COC(=O)C(O)C(O)CN)C12OC1C1(C)C(=CC2=O)C(O)C(O)CC1C (centres undefined)
inactive: Potency (OV90) | Potency (PA-1) | Potency (SKOV3) | Potency (Tov-21-G) | Potency (Tov112D)

N#Cc1ccc2ncnc(NCCc3ccccc3)c2c1
inactive: Potency (OV90) | Potency (PA-1) | Potency (SKOV3) | Potency (Tov-21-G) | Potency (Tov112D)

CCC(C)/C=C(C)/C=C/C1=CC2=CC(=O)C3(C)OC(C)(O)C(C(=O)OC)C3C2=CO1 (centres undefined)
inactive: Potency (OV90) | Potency (PA-1) | Potency (SKOV3) | Potency (Tov-21-G) | Potency (Tov112D)

O=C(c1cc(Cc2n[nH]c(=O)c3ccccc23)ccc1F)N1CCCNCC1
inactive: Potency (OV90) | Potency (PA-1) | Potency (SKOV3) | Potency (Tov-21-G) | Potency (Tov112D)

Clc1ncoc1-c1c[nH]c2ccccc12
inactive: Potency (OV90) | Potency (PA-1) | Potency (SKOV3) | Potency (Tov-21-G) | Potency (Tov112D)

Cc1c(C(=O)NCc2cccnc2)nn(-c2ccc(Cl)cc2Cl)c1-c1ccc(Cl)cc1
inactive: Potency (OV90) | Potency (PA-1) | Potency (SKOV3) | Potency (Tov-21-G) | Potency (Tov112D)

C[C@]12CC[C@@H]3c4ccc(O)c(O)c4CC[C@H]3[C@@H]1CCC2=O
inactive: Potency (OV90) | Potency (PA-1) | Potency (SKOV3) | Potency (Tov-21-G) | Potency (Tov112D)

O=C(NC1CCC1)c1ccc(C#Cc2cccc(F)c2)nc1
inactive: Potency (OV90) | Potency (PA-1) | Potency (SKOV3) | Potency (Tov-21-G) | Potency (Tov112D)

O=c1[nH]c([C@@H]2CCCN2)nc2c1oc1ccc(Cl)cc12
inactive: Potency (OV90) | Potency (PA-1) | Potency (SKOV3) | Potency (Tov-21-G) | Potency (Tov112D)

Cc1cc(F)c(C(=O)Nc2cccc(-c3nncn3C(C)C)n2)cc1-n1cnc(C2CC2)c1
inactive: Potency (OV90) | Potency (PA-1) | Potency (SKOV3) | Potency (Tov-21-G) | Potency (Tov112D)

C=C1C(=O)O[C@@H]2C=C(COC(C)=O)CC/C=C(\CO)CC[C@@H]12
inactive: Potency (OV90) | Potency (PA-1) | Potency (SKOV3) | Potency (Tov-21-G) | Potency (Tov112D)

O=C(O)c1ccc(S(=O)(=O)N(Cc2ccc(OC(F)(F)F)cc2)c2ncc(C(F)(F)F)cc2Cl)cc1
inactive: Potency (OV90) | Potency (PA-1) | Potency (SKOV3) | Potency (Tov-21-G) | Potency (Tov112D)

Source: PubChem BioAssay (NCATS)
